A549 tox: A549 cytotoxicity, counter-screen for Nrf2 inhibitors | Potency, µM (titrated, usually from 46 µM), most hits filed as inhibitors | A549 ARE-Fluc cells, CellTiter-Fluor viability, 18-24 h | AID 504648 | hit rate 0.16% among 390,000
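A549 ARE-Fluc cells in 5% FBS OPTI-MEM, 5000 cells/well, rested 2 h then exposed to compounds in concentration-response for 18-24 h at 37 °C. Viability by CellTiter-Fluor fluorescence (Ex 405/Em 525) after 30 min; luciferase luminescence (BugLite, 15 min, RT) read afterwards.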
TrxR1 substrate: rat thioredoxin reductase 1 substrate activity; O89049; Potency, µM (series often up to 114 µM); AID 588456; purified TrxR1 substrate turnover, NADPH consumption readout; hit rate 0.01% among 390,000; further: nearly all actives have a fitted effect of over 50% in size
Target sequence (O89049 whole entry, looked up): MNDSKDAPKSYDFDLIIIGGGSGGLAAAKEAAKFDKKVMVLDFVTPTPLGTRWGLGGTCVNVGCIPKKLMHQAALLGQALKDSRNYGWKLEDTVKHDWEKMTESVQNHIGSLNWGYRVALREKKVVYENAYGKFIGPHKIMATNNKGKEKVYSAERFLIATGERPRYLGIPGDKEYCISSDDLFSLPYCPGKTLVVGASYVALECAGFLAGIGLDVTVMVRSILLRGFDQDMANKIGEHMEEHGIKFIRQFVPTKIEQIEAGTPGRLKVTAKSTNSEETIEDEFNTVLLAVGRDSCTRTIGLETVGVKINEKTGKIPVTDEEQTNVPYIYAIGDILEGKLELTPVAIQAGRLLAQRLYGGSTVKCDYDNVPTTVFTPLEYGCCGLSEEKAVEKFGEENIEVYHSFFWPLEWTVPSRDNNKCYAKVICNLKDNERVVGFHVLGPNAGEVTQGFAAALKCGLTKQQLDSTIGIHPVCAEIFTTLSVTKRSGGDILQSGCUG
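Rat TrxR1, dispensed at 90 nM, was prereduced with 400 uM NADPH (final) for 5 min at ~22 deg C, then incubated with compound 15 min before 400 uM selenite. A first-read NADPH fluorescence drop versus no-compound background flagged substrates.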
TrxR1 inh: inhibitors of rat thioredoxin reductase 1. recombinant rTrxR1, NADPH fluorescence consumption, selenite substrate. hit rate 1% among 390,000. AID 588453. O89049. Potency, µM (series often up to 114 µM), most hits filed as inhibitors; further: nearly all actives have a fitted effect of over 65% in size
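Rat TrxR1 (90 nM in the dispensed reagent) was pre-reduced with 400 uM NADPH for 5 min at room temperature, then incubated with compound for 15 min. After 400 uM selenite was added, NADPH fluorescence (Ex 340/Em 450 nm) was followed for 8 min.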
Nrf2 ARE act: activates Nrf2 signaling. AREc32 ARE-luciferase reporter (MCF7-derived line), luminescence, 24 h. Potency, µM (top dose mostly 46.1 µM), actives largely listed as activators. hit rate 0.31% among 410,000. AID 624171; further: nearly all actives have a fitted effect of over 65% in size
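Quantitative high-throughput format: AREc32 reporter cells, 1000 per well, received compound by pin transfer and were incubated 24 hr at 37 deg C, 5% CO2, before Steady-Glo luminescence detection.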
Nrf2 block: blocks Nrf2 signaling | hit rate 2.1% among 360,000 | AID 504444 | Potency, µM (highest dose often 46 µM), actives largely listed as inhibitors | A549 ARE-Fluc reporter, luciferase luminescence, 18-24 h; further: nearly all actives have a fitted effect of over 60% in size
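Two sequential reads on A549 ARE_Fluc cells exposed to compound for 18-24 h: a CellTiter-Fluor fluorescence read for viability, then a luciferase luminescence read for Nrf2/ARE activity.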
GALK inh: inhibitors of human galactokinase; P51570; Potency, µM (highest dose often 57.5 µM), usual class: inhibitors; hit rate 0.007% among 270,000; Purified GALK, Kinase-Glo residual ATP luminescence
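Compounds were pin-transferred into ATP buffer (35 uM final), then GALK plus galactose (5 nM, 100 uM final) was added. After 1 h at room temperature, Kinase-Glo Plus was added and luminescence read after 10 min.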
Numbers stand for hits; [ ] = another dose, or the depositor's remark. Sampled rows, rich in hits. Any-hit rate of the full collection: about 3%. The call rests on the fitted dose curve; in most records, active means well fitted curve in the direction sought with a large enough effect; inconclusive means small, poorly fitted or top-dose-only effect, or another doubt; inactive means no such curve, though single readings can be large; an effect the other way counts as inactive or inconclusive.

What do the screens show for `COc1ccc(NC(=O)/C(Cl)=C(/Cl)S(=O)(=O)Cc2ccccc2)cn1`?
A549 tox: inconclusive; TrxR1 substrate: inactive; TrxR1 inh: 7.1µM; Nrf2 ARE act: inconclusive; GALK inh: inactive

What do the screens show for `Cc1ccc(NC(=O)c2ccco2)c([N+](=O)[O-])c1`?
A549 tox: inactive; TrxR1 substrate: inactive; TrxR1 inh: inactive; Nrf2 ARE act: 11µM; Nrf2 block: inactive; GALK inh: inactive

How did CC1(c2ccc3ccccc3c2)NC(=O)N(CC(=O)N2CCC(C(N)=O)CC2)C1=O (stereo not given) do in these assays?
A549 tox: inactive; TrxR1 substrate: inactive; TrxR1 inh: inactive; Nrf2 ARE act: inactive; Nrf2 block: inactive

How did COCCN(Cc1cc2c(C)cc(C)cc2nc1Cl)C(=O)c1ccccc1F do in these assays?
A549 tox: inconclusive; TrxR1 substrate: inactive; TrxR1 inh: inactive; Nrf2 ARE act: inactive; Nrf2 block: 18µM; GALK inh: inactive

Results for CCOC(=O)C1CCN(C(=O)c2c(C)nn(-c3ccc(F)cc3)c2-n2cccc2)CC1 ?
A549 tox: inactive; TrxR1 substrate: inactive; TrxR1 inh: inactive; Nrf2 ARE act: inactive; Nrf2 block: inactive

What do the screens show for `NNc1nc(-c2ccccc2)nc2sc3c(c12)CCCC3`?
A549 tox: inactive; TrxR1 substrate: inactive; TrxR1 inh: inactive; Nrf2 ARE act: 1.4µM; Nrf2 block: inconclusive; GALK inh: inactive

Results for O=C(/C=C/c1ccc([N+](=O)[O-])cc1)c1ccccc(=O)c1O ?
A549 tox: inconclusive; TrxR1 substrate: inactive[11.4 µM]; TrxR1 inh: inactive[11.4 µM]; Nrf2 ARE act: inconclusive; Nrf2 block: inconclusive

How did COc1ccccc1C1=NC(c2ccccc2)CN1c1ccccc1 (stereo not given) do in these assays?
A549 tox: inactive; TrxR1 substrate: inactive; TrxR1 inh: 22µM; Nrf2 ARE act: inactive; Nrf2 block: inactive; GALK inh: inactive

Results for COc1ccc(Cc2c(-c3ccco3)nc3c(C)cc(Br)cn23)c(C)c1 ?
Nrf2 ARE act: inactive

How did Cc1cc(Nc2cccc(C(F)(F)F)c2)nc2ccc(NC(=O)Cc3ccc(Cl)cc3)cc12 do in these assays?
A549 tox: inconclusive; TrxR1 substrate: inactive; TrxR1 inh: inactive; Nrf2 ARE act: inactive; Nrf2 block: 16µM

How did O=S(=O)(CC(CN1CCCC1)N1CCCC1)c1ccc2ccccc2c1 (stereo not given) do in these assays?
A549 tox: inconclusive; TrxR1 substrate: inactive; TrxR1 inh: 8.9µM; Nrf2 ARE act: inactive; Nrf2 block: inconclusive; GALK inh: inactive

What do the screens show for `CCC1CCCCN1S(=O)(=O)c1ccc(C(=O)Nc2nnc(-c3ccccc3Cl)o2)cc1` (stereo not given)?
A549 tox: inconclusive; TrxR1 substrate: inactive; TrxR1 inh: inactive; Nrf2 ARE act: inactive; Nrf2 block: 5.2µM; GALK inh: inactive

Results for CCOC(=O)CN(Cc1ccccc1)C(C(=O)NC1CCCCC1)c1ccccc1 (stereo not given) ?
A549 tox: 12µM; TrxR1 substrate: inactive; TrxR1 inh: inactive; Nrf2 ARE act: inactive; Nrf2 block: 4.6µM

What do the screens show for `CC1CCCN(S(=O)(=O)c2ccc(S(=O)(=O)NC(C)c3cccs3)cc2)C1` (stereo not given)?
A549 tox: inconclusive; TrxR1 substrate: inactive; TrxR1 inh: inactive; Nrf2 ARE act: inactive; Nrf2 block: 23µM; GALK inh: inactive

How did S=C(Nc1ccc(Cl)cc1)NC1CCCCC1 do in these assays?
A549 tox: inactive; TrxR1 substrate: inactive[11.4 µM]; TrxR1 inh: inactive[11.4 µM]; Nrf2 ARE act: inactive; Nrf2 block: inactive; GALK inh: inactive

What do the screens show for `O=c1[nH]c(Nc2ccc(F)cc2)cc2ccccc12`?
A549 tox: inactive; TrxR1 substrate: inactive; TrxR1 inh: 11µM; Nrf2 ARE act: inactive; Nrf2 block: inconclusive; GALK inh: inactive

How did CC(C)C(C)NC(=O)COc1ccc(-c2ccccc2)cc1 (stereo not given) do in these assays?
A549 tox: inactive; TrxR1 substrate: inactive; TrxR1 inh: inactive; Nrf2 ARE act: inactive; Nrf2 block: inconclusive; GALK inh: inactive

Results for CCOC(=O)C1Nc2ccc(C(=O)O)cc2C2C=CCC12 (stereo not given) ?
A549 tox: inactive; TrxR1 substrate: inactive; TrxR1 inh: 11.2µM; Nrf2 ARE act: inactive; Nrf2 block: inactive; GALK inh: inactive

How did CC(=O)OCC(=O)[C@@]1(O)CC[C@H]2[C@@H]3CCC4=CC(=O)CC[C@]4(C)[C@H]3C(=O)C[C@@]21C do in these assays?
A549 tox: inactive; TrxR1 substrate: inactive; TrxR1 inh: inactive; Nrf2 ARE act: inactive; Nrf2 block: inactive; GALK inh: inactive

Results for Cc1ccc(SCc2nc(-c3ccc(C(=O)NCC(C)c4ccccc4)cc3)oc2C)cc1 (stereo not given) ?
A549 tox: inactive; TrxR1 substrate: inactive; TrxR1 inh: inactive; Nrf2 ARE act: inactive; Nrf2 block: 9.2µM

What do the screens show for `Cc1c(Cl)cccc1NS(=O)(=O)c1ccccc1`?
A549 tox: inactive; TrxR1 substrate: inactive; TrxR1 inh: inactive; Nrf2 ARE act: inactive; Nrf2 block: inactive

What do the screens show for `COc1ccc(/C=N/NS(=O)(=O)c2ccc(C)cc2)cc1OC(=O)c1ccccc1`?
A549 tox: inactive; TrxR1 substrate: inactive; TrxR1 inh: inactive; Nrf2 ARE act: inactive; GALK inh: inactive

How did Cc1ccc(NC(=O)COc2cccc(-n3cnnn3)c2)cc1S(=O)(=O)N1CCOCC1 do in these assays?
A549 tox: inactive; TrxR1 substrate: inactive; TrxR1 inh: inactive; Nrf2 ARE act: inactive; Nrf2 block: 23.1µM

What do the screens show for `O=C(O)C1CCCC1`?
TrxR1 substrate: inactive; TrxR1 inh: inactive

What do the screens show for `CC[N+](C)(C)c1ccc(/C=C/c2ccc3ccccc3n2)cc1`?
TrxR1 substrate: inactive; TrxR1 inh: inactive

Results for COc1ccc(C(C)=O)cc1COc1cccnc1[N+](=O)[O-] ?
A549 tox: inactive; TrxR1 substrate: inactive; TrxR1 inh: inactive[0.0914 µM]; Nrf2 ARE act: inactive; Nrf2 block: inactive; GALK inh: inactive

Results for COc1ccc([N+](=O)[O-])cc1NC(=O)CSc1ccc2ccccc2c1 ?
A549 tox: inactive; TrxR1 substrate: inactive; TrxR1 inh: inactive; Nrf2 ARE act: inconclusive; Nrf2 block: 18µM

How did COc1cc(OC)cc(-c2nc3ccccc3c(=O)n2OC(=O)c2ccccc2C)c1 do in these assays?
A549 tox: inconclusive; TrxR1 substrate: inactive; TrxR1 inh: inactive; Nrf2 ARE act: inactive; Nrf2 block: inconclusive; GALK inh: inactive

What do the screens show for `COc1cccc(CN(C)C(=O)c2[nH]c(C)c(C(C)=O)c2C)c1OC`?
A549 tox: inactive; TrxR1 substrate: inactive; TrxR1 inh: inactive; Nrf2 ARE act: inactive; Nrf2 block: 23µM; GALK inh: inactive

What do the screens show for `COc1cccc(-c2nnc3sc(C4CCCCC4)nn23)c1`?
A549 tox: inactive; TrxR1 substrate: inactive; TrxR1 inh: inactive; Nrf2 ARE act: inactive; Nrf2 block: inconclusive; GALK inh: inactive

From PubChem
